Source: PubChem BioAssay (several laboratories)
beta cell repl: inducers of beta-cell replication in MIN6 cells. MIN6 cells proliferation, ATPlite luminescence, 48 h; cells starved in 0.2% serum; 100% = growth in 10% serum. proliferation, % at 10 µM. actives 0.29% (n = 330,000). AID 2380;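 active means compounds whose signal lies at least 3.5 SD above the mean of all wells on their plate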;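 further: 0% = DMSO-treated cells in low-serum medium and 100% = 10% serum control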
Myeloid diff MLP: promotes myeloid progenitor differentiation | ER-HoxA9 myeloid progenitors, lysozyme-GFP differentiation, flow cytometry | actives 1% (n = 360,000) | calls only at 10 µM | AID 624256;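 active means normalized GFP-positive differentiation at or above the plate's own cutoff, the solvent-only control mean plus 3 SD; inconclusive means no clear call, values can overlap the other calls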;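 further: cells exposed to compound for four days before flow analysis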
Cardio protect: myocardial damage modulation in H9c2 cells | protection from H2O2 cell death, % at 20 µM | actives 0.63% (n = 360,000) | H9c2 cardiomyocytes, H2O2 injury protection, ATPLite, 2 h | AID 588492;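 active means compounds giving at least 50% protection of heart cells from peroxide-induced death in the single-dose screen, raw or plate-pattern-corrected value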;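 further: 0% = DMSO wells with peroxide and 100% = DMSO wells without peroxide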
ABCB6 inh 2: inhibitors of human ABC transporter ABCB6; Q9NP58; K562-ABCB6 porphyrin accumulation, flow cytometry, 1 h; stronger effect = lower value; fluorescence ratio to DMSO, % at 10 µM; actives 0.19% (n = 360,000);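 active means fluorescence ratio to DMSO below 75%, the collection mean minus 3 SD; inconclusive means too few cells collected in the well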;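 further: signal is porphyrin accumulated inside mitochondria; 100% equals median channel fluorescence of DMSO control wells; lower ratio means ABCB6 inhibition with less porphyrin fluorescence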
Target sequence (Q9NP58 whole entry, looked up): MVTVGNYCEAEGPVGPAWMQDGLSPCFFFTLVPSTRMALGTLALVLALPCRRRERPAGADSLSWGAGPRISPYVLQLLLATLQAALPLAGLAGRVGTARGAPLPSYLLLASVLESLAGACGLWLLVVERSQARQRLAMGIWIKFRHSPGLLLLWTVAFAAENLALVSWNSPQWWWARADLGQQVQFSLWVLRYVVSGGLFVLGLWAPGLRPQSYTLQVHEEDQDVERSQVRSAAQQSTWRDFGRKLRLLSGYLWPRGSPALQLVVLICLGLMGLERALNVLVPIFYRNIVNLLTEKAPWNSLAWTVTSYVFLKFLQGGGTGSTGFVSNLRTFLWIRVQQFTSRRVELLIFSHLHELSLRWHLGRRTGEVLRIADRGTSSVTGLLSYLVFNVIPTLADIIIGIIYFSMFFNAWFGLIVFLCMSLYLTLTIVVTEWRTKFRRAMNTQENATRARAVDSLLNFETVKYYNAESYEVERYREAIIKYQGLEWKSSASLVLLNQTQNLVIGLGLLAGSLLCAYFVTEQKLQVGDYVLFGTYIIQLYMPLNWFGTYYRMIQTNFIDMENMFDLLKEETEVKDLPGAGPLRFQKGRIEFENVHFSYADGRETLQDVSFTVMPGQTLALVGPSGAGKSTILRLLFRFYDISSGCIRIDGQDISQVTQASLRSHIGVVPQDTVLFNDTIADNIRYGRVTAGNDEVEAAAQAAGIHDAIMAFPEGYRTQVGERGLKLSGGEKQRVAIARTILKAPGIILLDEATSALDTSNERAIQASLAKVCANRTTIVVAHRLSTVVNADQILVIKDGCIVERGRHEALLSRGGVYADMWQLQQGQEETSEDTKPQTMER
iPSC survival up: enhancers of human iPSC single-cell survival; hiPSC single-cell survival, ATPlite luminescence; 100% = ROCK inhibitor wells, 0% = DMSO; survival enhancement, % at 20 µM; actives 0.044% (n = 360,000); in the data active means survival enhancement above about 18%;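 further: cells exposed to compounds for 16 hours before the ATP read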
Myeloid diff: compounds promoting myeloid differentiation; shares compounds with Myeloid diff MLP; ER-HoxA9 myeloid progenitors, GFP/Mac1 double-positive flow; actives 2% (n = 2,300); calls only;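 active means share of green or green-and-red cells above 9 and 9% in run 1 or 4 and 3% in run 2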
GFP autofluor: compound fluorescence in myeloid differentiation counter-screen. ER-HoxA9 myeloid progenitors, no estrogen, GFP autofluorescence flow cytometry; vehicle wells 0%, positive control 100%. actives 7.4% (n = 2,300). shares compounds with Myeloid diff MLP. fluorescence response, % (concentration not given with the values);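 active means over 5% cells positive for green fluorescent reporter, or over 2% positive for both it and APC stain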;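 further: range taken on the double positive population between DMSO and positive control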
* marks the source's active call; other numbers are inactive results; i = inactive; ? = inconclusive; . = no result shown; + = active, no number. Only some compounds are listed: those with a hit (about 2.2% of all), similar ones and a draw of the others.

SMILES | beta cell repl | Myeloid diff MLP | Cardio protect | ABCB6 inh 2 | iPSC survival up | Myeloid diff | GFP autofluor
Cc1cc(/C=C2\SC(=Nc3ccc(F)cc3)NC2=O)c(C)n1-c1ccc(S(N)(=O)=O)cc1 | -4 | i | -8 | 98 | 4 | i | 8.0*
COCCNc1oc(/C=C/c2ccccc2OC)nc1S(=O)(=O)c1ccccc1 | -3 | i | -3 | 91 | 0 | . | .
COc1cc(OC)c2c(-c3cccc(-c4ccc(O)cc4)c3)cc(=O)oc2c1 | . | + | -12 | 106 | 1 | i | 5
c1ccc(Nc2cccc3ccccc23)cc1 | -2 | i | -7 | 110 | 1 | i | 0
c1ccc(-c2sc3ccccc3c2-c2ccc(OCCN3CCCC3)cc2)cc1 | -6 | i | -10 | 97 | -3 | i | 4
CC1(C)CN(CCc2ccccc2)C(=O)[C@H]1CC(=O)Nc1ccccc1 | . | + | -14 | 105 | -2 | i | 10*
Cc1ccc(S(=O)(=O)N(CC(=O)Nc2ccc(Cl)c([N+](=O)[O-])c2)C2CCCCC2)cc1 | 0 | i | -11 | 98 | 2 | . | .
CC(OC(=O)/C=C/c1ccc2ccccc2n1)C(=O)Nc1ccc(S(N)(=O)=O)cc1 (configuration not stated) | 2 | i | -10 | 99 | 0 | i | 0
CC(C)(C)c1ccc2oc(=O)cc(-c3cccc(-c4ccc(C(F)(F)F)cc4)c3)c2c1 | . | i | -13 | 101 | 1 | . | .
CCOC(=O)Cn1nnc(-c2cccc(OC)c2)n1 | 0 | i | 0 | 105 | -1 | i | 0
CCOCC(=O)N1CCN(Cc2ccc3c(c2)OCO3)CC1 | -5 | i | 7 | 105 | 2 | . | .
O=[N+]([O-])c1ccc(O)c(CN2CCCCCC2)c1 | 1 | i | 3 | 101 | 0 | i | 0
O=C(C1=C[C@H](c2ccc(Br)cc2)C[C@H](OCCCCO)O1)N1CCOCC1 | -7 | i | 6 | 106 | -3 | . | .
COc1ccc(N2C(=O)CN=C2Nc2nc(C)cc(C)n2)cc1OC | 1 | + | 2 | 105 | 2 | i | 0
CCCC1=[N+](CC(=O)c2ccccc2)CCn2cccc21 | -5 | i | -6 | 99 | 0 | i | 3
COc1ccc(C(=O)Nc2cccc(C(=O)N/N=C/c3ccc(OC)cc3OC)c2)cc1 | -2 | i | 19 | 101 | 0 | i | 0
O=C(CCCN1C(=O)C(=Cc2ccc3c(c2)OCO3)SC1=S)Nc1ccc(C(=O)O)c(O)c1 | . | i | -10 | 103 | 8 | i | 0
O=C(N/N=C/c1cccnc1)c1cccc(NC(=O)c2ccccc2Cl)c1 | 1 | + | 8 | 90 | 0 | i | 0
Oc1cccc(Nc2nc(O)c(/C=C3\C=Nc4ccccc43)s2)c1 | -6 | + | 19 | 134 | 0 | i | 0
O=C(O)CCCCCN1C(=O)/C(=C\c2ccncc2)SC1=S | 0 | + | -1 | 99 | -2 | i | 0
CN(C)CCCNc1c2ccccc2nc2ccccc12 | -6 | . | -2 | 96 | 0 | . | .
O=C1O/C(=C/c2ccccc2)N=C1c1ccccc1 | 6 | i | 2 | 104 | 1 | . | .
O=C(Nc1sccc1C(=O)NCc1ccco1)c1cccnc1 | -4 | i | 10 | 104 | 2 | i | 0
O=C(c1n[nH]c2ccccc12)N1CCN(S(=O)(=O)c2ccccc2)CC1 | -1 | i | -2 | 99 | 1 | . | .
COc1ccc(CN=CC2=C(O)CNC2=O)cc1OC | 2 | i | -1 | 99 | 0 | i | 0
SMILES | beta cell repl | Myeloid diff MLP | Cardio protect | ABCB6 inh 2 | iPSC survival up | Myeloid diff | GFP autofluor
CC(C)N(C(=O)[C@H]1C[C@H](CC(=O)NCCC2=CCCCC2)C(=O)N2CCc3c([nH]c4cc(-c5ccco5)ccc34)[C@]12C)C(C)C | . | i | 4 | 101 | 0 | i | 3
O=C(Nc1ccc(Cl)cn1)c1ccc([N+](=O)[O-])o1 | . | + | -3 | 110 | -3 | i | 1
CCOC(=O)c1c2ccc(OCC(=O)NN)cc2n2ccccc12 | 3 | i | 11 | 102 | -1 | . | .
CCOc1ccc(OC(=O)c2cccc(S(=O)(=O)N3CCN(C)CC3)c2)cc1 | -4 | i | -5 | 105 | 0 | . | .
COc1ccc(-n2c(SCC(=O)Nc3cc(C)on3)nc3ccccc3c2=O)cc1Cl | -4 | i | -2 | 102 | 0 | i | 0
O=C(CCNC(=O)c1ccc(Br)cc1)Nc1ccccc1N1CCOCC1 | -2 | i | 3 | 101 | 1 | i | 0
COc1ccc(C(=O)ON=C2C=C(C)C(=O)C(C)=C2)cc1 | 0 | i | -12 | 97 | -4 | . | .
COc1ccc2c(c1)-c1ccccc1S(=O)(=O)N2C(C)=O | 2 | i | 0 | 96 | -1 | i | 0
CCOc1ccccc1NC(=O)c1ccccc1-c1nc(-c2ccccc2)no1 | -4 | + | -1 | 99 | 0 | i | 0
COc1cc(S(=O)(=O)N(CCc2ccccc2)Cc2cccs2)ccc1-n1cnnn1 | 1 | i | 3 | 91 | -1 | . | .
CCCC1(C(=O)OC)NC(c2ccc(OC)c(OC)c2)C2C(=O)N(c3ccc4c(c3)OCO4)C(=O)C21 (configuration not stated) | -3 | i | 6 | 96 | 6 | . | .
COc1cc(/C=C(/C#N)C(=O)c2c(C)[nH]c3ccccc23)ccc1OCC#N | -1 | i | 19 | 100 | 0 | . | .
CCOC(=O)c1cc(C(=O)OCC)c2cc(Br)ccc2n1 | 0 | + | 1 | 98 | 0 | i | 0
CCN(CC)CCNC(=O)c1cc2c(-c3ccc(Cl)cc3)nn(C)c2s1 | -8 | + | 10 | 101 | -4 | i | 0
COc1ccc(C(CCNCc2ccccc2)c2ccc(F)cc2)cc1 (configuration not stated) | -6 | i | -11 | 93 | -4 | i | 2
CCOc1ccc(-c2n[nH]c(C(=O)NN)c2C)cc1 | 2 | i | -1 | 102 | -2 | . | .
CC(C)(CN1CCCC1)NS(=O)(=O)c1ccccc1 | 1 | i | 0 | 918 | 0 | i | 0
Nc1ccc(N2CCN(c3ccc(F)cc3)CC2)cc1 | -3 | + | -2 | 103 | 1 | i | 0
COc1ccc(Cc2c(-c3ccc(C)cc3)nc3c4ccccc4ccn23)c(C)c1 | . | i | -10 | 105 | -1 | . | .
CC1(C)CNC(=O)C=C(c2ccccc2)C1 | -3 | + | 4 | 99 | 5 | i | 0
CCCOC(=O)c1c(-c2ccccc2)nc(CC)c(C(=O)SCC)c1CCC | -8 | i | -25 | 96 | -3 | . | .
COc1ccc(NC(=O)c2cccs2)cc1OC | 0 | i | 3 | 99 | 2 | . | .
